Data as given in paper PMC4081100, “A DNA-binding-site landscape and regulatory network analysis for NAC transcription factors in Arabidopsis thaliana”.

Target: T1, GST-ANAC092(1-285) full length (Arabidopsis thaliana, UniProt Q9FKA0 1-285)
T1 sequence: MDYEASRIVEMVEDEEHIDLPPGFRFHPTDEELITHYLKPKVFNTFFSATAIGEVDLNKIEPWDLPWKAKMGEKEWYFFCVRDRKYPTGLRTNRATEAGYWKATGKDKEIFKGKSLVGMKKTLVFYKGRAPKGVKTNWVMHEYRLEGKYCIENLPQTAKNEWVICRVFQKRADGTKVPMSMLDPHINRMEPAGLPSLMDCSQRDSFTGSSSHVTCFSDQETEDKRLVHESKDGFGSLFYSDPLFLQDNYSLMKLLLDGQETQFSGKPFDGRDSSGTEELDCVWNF
Assay: universal protein binding microarray (PBM); transcription factors of Arabidopsis thaliana; high values mean tight binding
Details: protein: recombinant; tags: GST; chain copies: 2; dsDNA, one strand shown
Procedure, shortened: (§1)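 Binding is expressed as the normalised enrichment score (E-score). Proteins carrying a GST tag, whether NAC-domain, full-length or DNA-binding-domain forms, were induced in cells, and zinc acetate was added for zinc-finger proteins. After purification on glutathione–Sepharose 4B and quantification by A280 or anti-GST western blot, each was applied in duplicate at 200 to 500 nM final to custom all-10-mer Agilent 4 × 180K arrays made double-stranded by primer extension. Gapped and ungapped 8-mers were scored.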

| Sequence | binding signal |
| --- | --- |
| ACAGTCAA | 0.0848 E-score |
| AGGAAACC | 0.13 E-score |
| GCTAAGGA | 0.142 E-score |
| CTACGCGA | 0.177 E-score |
| GCACTCAA | 0.426 E-score |
| ACCTTACC | 0.111 E-score |
| CTACGCCA | 0.34 E-score |
| ACTCAACC | 0.408 E-score |
| ACGCCACG | 0.409 E-score |
| CACGCTAG | 0.426 E-score |
| CTTTTGAC | 0.0903 E-score |
| AAAGGTAA | 0.0772 E-score |
| ATCGCGTG | 0.441 E-score |
| ACTAGTCA | 0.0648 E-score |
| GAGGAAAC | 0.0772 E-score |
| TACGCGAA | 0.368 E-score |

| Sequence | binding signal |
| --- | --- |
| ATTGACCA | 0.0788 E-score |
| CTAAGGAA | 0.128 E-score |
| GTATTGAC | 0.147 E-score |
| AAGGAAGC | 0.13 E-score |
| GCACGCGA | 0.429 E-score |
| ACGCGATC | 0.402 E-score |
| GGGGGTAA | 0.166 E-score |
| ACACGACT | 0.171 E-score |
| AGGTAAGG | 0.0822 E-score |
| ACGGCAGT | 0.263 E-score |
| CTGGCGTA | 0.396 E-score |
| CACACGCC | 0.428 E-score |
| CACGCCAG | 0.429 E-score |
| ACGCCACC | 0.472 E-score |
| AAGACCAA | 0.124 E-score |

Target: T2, GST-NAP(1-166) (Arabidopsis thaliana, UniProt O49255 1-166)
T2 sequence: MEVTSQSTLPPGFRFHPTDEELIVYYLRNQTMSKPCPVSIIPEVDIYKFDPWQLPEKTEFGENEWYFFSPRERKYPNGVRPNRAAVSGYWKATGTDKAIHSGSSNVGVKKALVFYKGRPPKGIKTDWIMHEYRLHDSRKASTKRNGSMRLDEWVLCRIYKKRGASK
Assay: as above
Details: protein: recombinant; tags: GST; chain copies: 2; dsDNA, one strand shown
Procedure, shortened: as §1

| Sequence | binding signal |
| --- | --- |
| ACAGTCAA | 0.0868 E-score |
| GGAGGGAA | 0.074 E-score |
| CACGCTAG | 0.0849 E-score |
| AAAGGTAA | 0.0527 E-score |
| ACTAGTCA | 0.0759 E-score |
| GAGGAAAC | 0.0571 E-score |
| TACGCGAA | 0.0761 E-score |
| GTATTGAC | 0.121 E-score |
| ACGCGATC | 0.116 E-score |
| AAGTCAAA | 0.102 E-score |
| ACACGACT | 0.179 E-score |
| ACGGCAGT | 0.0813 E-score |
| ACGCCACC | 0.0741 E-score |

Target: T3, GST-NST2(1-184) (Arabidopsis thaliana, UniProt Q9M274 1-184)
T3 sequence: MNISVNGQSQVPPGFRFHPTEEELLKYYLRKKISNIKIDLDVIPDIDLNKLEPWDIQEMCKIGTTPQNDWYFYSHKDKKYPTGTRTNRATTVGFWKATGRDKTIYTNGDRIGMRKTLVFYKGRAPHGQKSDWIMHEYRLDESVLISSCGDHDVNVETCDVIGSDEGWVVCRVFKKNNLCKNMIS
Assay: as above
Details: protein: recombinant; tags: GST; chain copies: 2; dsDNA, one strand shown
Procedure, shortened: as §1

| Sequence | binding signal |
| --- | --- |
| ATTTCCTC | 0.115 E-score |
| CTACGCGA | 0.0539 E-score |
| GCACTCAA | 0.196 E-score |
| CTACGCCA | 0.147 E-score |
| ACTCAACC | 0.221 E-score |
| ACGCCACG | 0.128 E-score |
| TGAGGAAA | 0.105 E-score |
| CACGCTAG | 0.156 E-score |
| AAAGGTAA | 0.199 E-score |
| ATCGCGTG | 0.135 E-score |
| TACGCGAA | 0.185 E-score |
| CTAAGGAA | 0.144 E-score |
| AAGGAAGC | 0.185 E-score |
| GCACGCGA | 0.191 E-score |
| ACGCGATC | 0.198 E-score |
| AGGAAATC | 0.0993 E-score |
| AAGTCAAA | 0.0885 E-score |
| ACACGACT | 0.19 E-score |
| ACGGCAGT | 0.138 E-score |
| CTGGCGTA | 0.203 E-score |
| CACACGCC | 0.134 E-score |
| GCTAAGCA | 0.0614 E-score |
| ACGCCACC | 0.276 E-score |
| AAGACCAA | 0.18 E-score |

Target: T4, GST-NTL8 NAC domain (Arabidopsis thaliana, UniProt Q9XIN7 14-156)
T4 sequence: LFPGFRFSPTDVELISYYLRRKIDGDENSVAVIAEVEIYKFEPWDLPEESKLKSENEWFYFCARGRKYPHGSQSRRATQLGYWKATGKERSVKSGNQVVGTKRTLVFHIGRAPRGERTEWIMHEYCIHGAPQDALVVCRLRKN
Assay: as above
Details: protein: recombinant; tags: GST; chain copies: 2; dsDNA, one strand shown
Procedure, shortened: as §1

| Sequence | binding signal |
| --- | --- |
| ATTTCCTC | 0.437 E-score |
| ACAGTCAA | 0.164 E-score |
| AGGAAACC | 0.482 E-score |
| GCACTCAA | 0.0643 E-score |
| ACCTTACC | 0.417 E-score |
| TGAGGAAA | 0.429 E-score |
| GGAGGGAA | 0.421 E-score |
| AAAGGTAA | 0.402 E-score |
| ACTAGTCA | 0.128 E-score |
| GAGGAAAC | 0.465 E-score |
| ATTGACCA | 0.163 E-score |
| CTAAGGAA | 0.246 E-score |
| AAGGAAGC | 0.188 E-score |
| GGGGGTAA | 0.403 E-score |
| AGGAAATC | 0.437 E-score |
| AGGTAAGG | 0.424 E-score |

Target: T5, GST-SND1(1-203) (Arabidopsis thaliana, UniProt Q9LPI7 1-203)
T5 sequence: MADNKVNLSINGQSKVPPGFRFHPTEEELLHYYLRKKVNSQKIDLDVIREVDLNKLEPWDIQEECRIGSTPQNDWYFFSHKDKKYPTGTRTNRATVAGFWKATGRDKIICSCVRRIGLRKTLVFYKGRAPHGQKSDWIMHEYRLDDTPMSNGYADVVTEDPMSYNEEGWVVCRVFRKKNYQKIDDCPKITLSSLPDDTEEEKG
Assay: as above
Details: protein: recombinant; tags: GST; chain copies: 2; dsDNA, one strand shown
Procedure, shortened: as §1

| Sequence | binding signal |
| --- | --- |
| ATTTCCTC | 0.091 E-score |
| AGGAAACC | 0.0696 E-score |
| GCTAAGGA | 0.064 E-score |
| CTACGCGA | 0.417 E-score |
| GCACTCAA | 0.263 E-score |
| ACCTTACC | 0.152 E-score |
| CTACGCCA | 0.454 E-score |
| ACTCAACC | 0.381 E-score |
| ACGCCACG | 0.249 E-score |
| TGAGGAAA | 0.172 E-score |
| GGAGGGAA | 0.0554 E-score |
| CACGCTAG | 0.218 E-score |
| AAAGGTAA | 0.124 E-score |
| ATCGCGTG | 0.266 E-score |
| GAGGAAAC | 0.099 E-score |
| TACGCGAA | 0.416 E-score |
| CTAAGGAA | 0.306 E-score |
| AAGGAAGC | 0.175 E-score |
| GCACGCGA | 0.286 E-score |
| ACGCGATC | 0.364 E-score |
| GGGGGTAA | 0.229 E-score |
| AGGAAATC | 0.0802 E-score |
| AGGTAAGG | 0.147 E-score |
| CTGGCGTA | 0.409 E-score |
| CACACGCC | 0.119 E-score |
| CACGCCAG | 0.178 E-score |
| GCTAAGCA | 0.155 E-score |
| ACGCCACC | 0.408 E-score |

Target: T6, GST-VND3 NAC domain (Arabidopsis thaliana, UniProt Q9FH59 12-162)
T6 sequence: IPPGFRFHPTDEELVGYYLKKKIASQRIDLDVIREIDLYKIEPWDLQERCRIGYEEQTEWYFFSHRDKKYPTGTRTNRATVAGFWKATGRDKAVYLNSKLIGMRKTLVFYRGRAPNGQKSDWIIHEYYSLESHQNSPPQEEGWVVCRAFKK
Assay: as above
Details: protein: recombinant; tags: GST; chain copies: 2; dsDNA, one strand shown
Procedure, shortened: as §1

| Sequence | binding signal |
| --- | --- |
| ACAGTCAA | 0.0711 E-score |
| CTTTTGAC | 0.12 E-score |
| ACTAGTCA | 0.108 E-score |
| ATTGACCA | 0.129 E-score |
| GTATTGAC | 0.0734 E-score |
| AAGTCAAA | 0.0889 E-score |
| GTCAACGA | 0.0713 E-score |
| ACACGACT | 0.309 E-score |
| ACGGCAGT | 0.342 E-score |
| AAGACCAA | 0.151 E-score |

Target: T7, GST-VND7 NAC domain (Arabidopsis thaliana, UniProt Q9C8W9 9-158)
T7 sequence: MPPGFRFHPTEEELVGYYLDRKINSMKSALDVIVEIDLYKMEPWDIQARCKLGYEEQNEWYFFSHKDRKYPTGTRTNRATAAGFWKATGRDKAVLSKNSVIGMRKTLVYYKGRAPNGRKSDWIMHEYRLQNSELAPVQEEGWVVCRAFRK
Assay: as above
Details: protein: recombinant; tags: GST; chain copies: 2; dsDNA, one strand shown
Procedure, shortened: as §1

| Sequence | binding signal |
| --- | --- |
| ACAGTCAA | 0.0752 E-score |
| CTTTTGAC | 0.101 E-score |
| ACTAGTCA | 0.0656 E-score |
| ATTGACCA | 0.0794 E-score |
| GTATTGAC | 0.0877 E-score |
| AAGTCAAA | 0.106 E-score |
| GTCAACGA | 0.104 E-score |
| ACACGACT | 0.265 E-score |
| ACGGCAGT | 0.238 E-score |
| AAGACCAA | 0.124 E-score |

Target: GST-WRKY1(266-371) (Arabidopsis thaliana, UniProt Q9SI37 266-371)
Assay: as above
Details: protein: recombinant; tags: GST; dsDNA, one strand shown
Procedure, shortened: as §1

GST-WRKY1(266-371), sequence (Q9SI37 266-371): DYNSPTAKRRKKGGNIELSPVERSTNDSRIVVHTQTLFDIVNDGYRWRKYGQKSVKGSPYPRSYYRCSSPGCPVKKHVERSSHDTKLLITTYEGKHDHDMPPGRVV

| Sequence | binding signal |
| --- | --- |
| ACAGTCAA | 0.477 E-score |
| CTTTTGAC | 0.448 E-score |
| ACTAGTCA | 0.435 E-score |
| ATTGACCA | 0.482 E-score |
| GTATTGAC | 0.455 E-score |
| AAGTCAAA | 0.488 E-score |
| GTCAACGA | 0.486 E-score |
| ACACGACT | 0.312 E-score |
| ACGGCAGT | 0.0779 E-score |
| AAGACCAA | 0.42 E-score |
